Records with an inconclusive call do not appear. Calls come from the whole dose curve.

The record followed here is PubChem BioAssay (NCATS).

A short description of the test: Primary qHTS to identify inhibitors of SARS-CoV-2 cell entry (AID 1645846). The note with it: SARS-CoV-2 pseudovirus cell entry assay, luminescence; activity change, negative = inhibition: at 57.1 µM (top of the series) unless noted; series mostly up to 57.1 µM. The procedure, abridged: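 Luminescence readout (Bright-Glo luciferase) 48 h after pseudoparticle addition. HEK293-ACE2 cells, 1500/well; compound pre-incubation 1 h; Normalized to spike PP and bald PP.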
For `C[C@@H]([C@H](O)c1ccccc1)N(C)C`, the activity change, negative = inhibition was -34.9%.

Consider `O=C(O)C(Cl)(Cl)Cl`, for which the activity change, negative = inhibition was -27.9%.

With `O=C/C=C/c1ccccc1`, the activity change, negative = inhibition was -22.2%.

As to `C[N+]1(C)CCCCC1COC(=O)C(O)(c1ccccc1)c1ccccc1` (configuration not stated), the activity change, negative = inhibition was -8.43%.

As to `CCCCC[C@@H](O)C1C(=O)OC(C)[C@H](O)/C=C/C=C/C=C/C=C/C=C(\C)C(O)C(O)C(O)C[C@H](O)C[C@H](O)C[C@H](O)C[C@H](O)C[C@@H]1O` (some centres not stated), the activity change, negative = inhibition was -29.9%.

With `Oc1ccc2c3c1O[C@H]1[C@@H](O)CC[C@@]4(O)[C@@H](C2)N(CC2CCC2)CC[C@]314`, the activity change, negative = inhibition is 1.55%.

`CC(C)CCC(=O)O[C@H]1CC[C@H]2[C@@H]3CCC4=CC(=O)CC[C@]4(C)[C@H]3CC[C@]12C`: the activity change, negative = inhibition is -25.5%.

With `Cc1ccccc1-n1c(CF)nc2ccc(N)cc2c1=O`, the activity change, negative = inhibition is -3.31%.

`C[C@]12CC[C@H](OS(=O)(=O)O)CC1=CC[C@@H]1[C@@H]2CC[C@]2(C)C(=O)CC[C@@H]12`: the activity change, negative = inhibition was -5.13%.

For the compound `COc1cc2c(cc1OC)[C@@]13CCN4CC5=CCO[C@H]6CC(=O)N2[C@H]1[C@H]6[C@H]5C[C@H]43`, the activity change, negative = inhibition was -18.2%.

With `CC[N+](C)(CC)CCOC(=O)C(O)(c1ccccc1)c1ccccc1`, the activity change, negative = inhibition was -7.01%.

As for `O=c1[nH]cc(N(CCCl)CCCl)c(=O)[nH]1`, the activity change, negative = inhibition is -21% [at 114 µM].
